# Compounds without any hit were thinned out: in the full panel of roughly 83,000, 20% have a hit.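 For each line, cells grew in 96-well plates with the test compound present at a single concentration for 48 hours.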 Active and inactive are the calls of the source. How the source made its calls: active means growth percent below 10; inactive means the rest.
# Tested on: NCI-H23 lung
# Assay: NCI-60 one-dose screen, 48 h (100 = growth as untreated, 0 = no growth, -100 = all killed)
# Settings: 10 µM unless noted
row,SMILES,growth
1,Cc1ccc(Cl)cc1Nc1nc(C(F)(F)F)ccc1C(=O)N/N=C/c1cccnc1,37.4% (inactive)
2,Fc1ccc(-c2nn(-c3ccccc3)cc2-c2nc3ccccc3o2)cc1,65.8% (inactive)
3,CCOC(=O)C(=Cc1cccc(Br)c1)C(=O)OCC,17.7% (inactive)
4,COc1cccc(NC(=O)Cn2cc(CN3CCN(c4ccnc5cc(Cl)ccc45)CC3)nn2)c1,95% (inactive)
5,CCOC(=O)c1cc2c(=O)oc3ccccc3c2oc1=O,112% (inactive)
6,O=C(Nc1cc(Cl)ccc1O)c1ccc(Nc2ccnc(C(F)(F)F)c2)cc1,9.34% (active)
7,C=C(C)[C@@H]1CC[C@]2(C(=O)O)CC[C@]3(C)[C@H](CC[C@@H]4[C@@]5(C)C[C@@H](Cc6cn(CCO[C@@H]7O[C@H](COC(C)=O)[C@H](OC(C)=O)[C@H](OC(C)=O)[C@H]7OC(C)=O)nn6)[C@H](O)C(C)(C)[C@@H]5CC[C@]43C)[C@@H]12,60.5% (inactive)
8,CC(C)CCC[C@@H](C)[C@H]1CC[C@H]2[C@@H]3CC=C4C[C@@H](C(C(=O)O)C(=O)O)CC[C@]4(C)[C@H]3CC[C@]12C,-48% (active)
9,O=S(=O)(Nc1ccc(Cl)cc1)c1ccc(-c2cnc(C3CC3)o2)cc1,34.5% (inactive)
10,C#CCOc1ccc2ncnc(Nc3ccc(NC(=O)CCl)cc3)c2c1,-39% (active)
11,CCOC(=O)C1=C(NC)OCC1=O,99.9% (inactive)
12,COC(=O)c1c2c(c(C)[n+]([O-])c1C)C(=O)C=C(NCc1ccc(Br)cc1)C2=O,-44.8% (active)
13,CCN(CC)CCOc1ccc(-c2c(-c3ccccc3)c(=O)oc3ccccc23)cc1,94.8% (inactive)

# — PubChem BioAssay (NCI)
